From PubChem BioAssay AID1159580 (chemical genetic matrix, 2015)
Screen size: about 5,500 compounds; about 2,000 (36%) were called active. Roughly 18% stayed inconclusive and do not appear here. Cut-off read from the data, not from the text of the source: active = normalized growth mostly below about 0.91 (no sharp cut-off); inconclusive = no clear call, values can overlap the other calls; inactive = mostly above about 0.92. The list shows a part of the results.

Test: chemical genetic growth profiling, strain panel (AID 1159580);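 note: tested at 20 µM; growth read once vehicle control cultures reached saturation at 30 °C; 1 = growth at the plate median or of vehicle wells; lower values mean less growth of the strain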
Conditions: S. cerevisiae deletion strains, growth OD

Measured: normalized growth

Cc1ccc(-c2nn(-c3ccccc3)c(=O)c3ccccc23)cc1C
active: locus YEL061C, strain CIN8, stronger effect = lower value 0.908 | locus YHR030C, strain SLT2, stronger effect = lower value 0.504 | locus YLR039C, strain RIC1, stronger effect = lower value 0.634 | locus YLR085C, strain ARP6, stronger effect = lower value 0.736 | locus YLR262C, strain YPT6, stronger effect = lower value 0.629 | locus YPR135W, strain CTF4, stronger effect = lower value 0.612
inactive: locus YAL013W, strain DEP1, stronger effect = lower value 0.953 | locus YBR229C, strain ROT2, stronger effect = lower value 0.968 | locus YCL061C, strain MRC1, stronger effect = lower value 0.967 | locus YDL101C, strain DUN1, stronger effect = lower value 0.957 | locus YDR150W, strain NUM1, stronger effect = lower value 0.978 | locus YGR078C, strain PAC10, stronger effect = lower value 0.955 | locus YGR229C, strain SMI1, stronger effect = lower value 0.984 | locus YHR087W, strain rtc3, stronger effect = lower value 0.922 | locus YJL187C, strain SWE1, stronger effect = lower value 0.979 | locus YJR043C, strain POL32, stronger effect = lower value 0.998 | locus YJR075W, strain HOC1, stronger effect = lower value 0.908 | locus YKL190W, strain CNB1, stronger effect = lower value 0.977 | locus YLR058C, strain SHM2 (second series), stronger effect = lower value 0.967 | locus YML094W, strain GIM5, stronger effect = lower value 0.922 | locus YMR219W, strain ESC1, stronger effect = lower value 0.962 | locus YMR263W, strain SAP30, stronger effect = lower value 0.937 | locus YNL153C, strain GIM3, stronger effect = lower value 0.992 | locus YNL298W, strain CLA4 (second series), stronger effect = lower value 0.936 | locus YNL322C, strain KRE1, stronger effect = lower value 0.964 | locus YNR030W, strain Alg12, stronger effect = lower value 0.918 | locus YOL006C, strain TOP1, stronger effect = lower value 0.804 | locus YPL055C, strain LGE1, stronger effect = lower value 0.928 | locus YPL241C, strain CIN2, stronger effect = lower value 0.917
